Source: PubChem BioAssay
An excerpt weighted towards active compounds, which were near 5.2% of everything screened.
Coupling enz – qHTS Assay for Inhibitors of Fructose-1,6-bisphosphate Aldolase from Giardia Lamblia: Coupling assay counterscreen; coupling enzyme system counterscreen, AmpLite Red fluorescence; activity change, negative = inhibition, % at 58.2 µM, hits read low; 290,000 compounds, 0.67% hits; in the data active = activity change below about -30%
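Coupling enzymes only (glyceraldehyde-3-phosphate) + compound, at 57.5 uM final, 10 min RT; add substrate/coupling/AmpLite Red mix, 20 min RT; fluorescence ex 525/em 598 nm. Actives flag coupling-system interference.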
Tau fibril ThT – qHTS for Inhibitors of Tau Fibril Formation, Thioflavin T Binding; Microtubule-associated protein tau (Homo sapiens), P10636; recombinant tau K18 P301L, heparin-induced fibrillization, ThT fluorescence; Potency, µM (titrated, usually from 57.4 µM), actives largely listed as inhibitors; 270,000 compounds, 2.1% hits; AID 1460, 2008; also: nearly all actives have a fitted effect of over 55% in size
Target sequence (P10636 561-689 P618L limits assumed): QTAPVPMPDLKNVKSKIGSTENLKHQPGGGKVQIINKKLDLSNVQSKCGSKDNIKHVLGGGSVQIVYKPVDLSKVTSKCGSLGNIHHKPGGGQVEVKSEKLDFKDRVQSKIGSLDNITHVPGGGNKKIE
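Heparin-induced fibrillization of the P301L-mutant K18 repeat-domain fragment of human tau was followed by ThT binding in quantitative high-throughput format.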
Sfp inh – qHTS Assay for Inhibitors of Bacillus subtilis Sfp phosphopantetheinyl transferase (PPTase); 4'-phosphopantetheinyl transferase ffp (Bacillus subtilis), Q9F4F7; Biochemical Sfp PPTase activity, qHTS; Potency, µM, most hits filed as inhibitors; 310,000 compounds, 3.5% hits;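 also: the enzyme is Sfp with the accession as filed and its product quenches rhodamine fluorescence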
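Step 1, compound plus 15 nM Sfp-PPTase, 15 min, room temperature. Step 2, add rhodamine-CoA (5 uM) and BHQ-2-YbbR (12.5 uM). Step 3, read 525/598 nm fluorescence at 0 and 30 min.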
Tau fluor counter – Counterscreen qHTS for Inhibitors of Tau Fibril Formation, Fluorescence Polarization. tau K18 P301L (four-repeat tau fragment) Alexa594 fluorescence, heparin fibrillization. 280,000 compounds, 0.93% hits. Potency, µM (titrated, usually from 57.7 µM); also: nearly all actives have a fitted effect of over 55% in size
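Human K18 P301L tau (15 uM unlabeled plus 0.24 uM Alexa 594-labeled, final) in 100 mM sodium acetate pH 7 was mixed with compound and 20 uM heparin and incubated 6 hr at 37 C.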
Tau fibril FP – qHTS for Inhibitors of Tau Fibril Formation, Fluorescence Polarization; Microtubule-associated protein tau (Homo sapiens), P10636; K18 P301L tau heparin fibrillization, Alexa594 FP, 6 h; Potency, µM (titrated, usually from 57.7 µM), actives largely listed as inhibitors; 280,000 compounds, 0.39% hits; also: nearly all actives have a fitted effect of over 55% in size
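Quantitative HTS format: compounds meet 15 uM recombinant K18 P301L tau and Alexa 594-tau tracer in 100 mM sodium acetate pH 7; 20 uM heparin triggers fibrillization at 37 C over 6 hr; FP gives the signal.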
Of the large screens only hits and unclear results are named; the others gave an inactive call; [ ] = dose if it differs, or a comment. Unless noted, calls follow the shape of the dose curve; as a rule, active = well fitted curve in the direction sought with a large enough effect; inconclusive = small, poorly fitted or top-dose-only effect, or another doubt; inactive = no such curve, though single readings can be large; an effect the other way counts as inactive or inconclusive.

COc1ccccc1NC(=O)CSc1oc(-c2cccs2)nc1S(=O)(=O)c1ccccc1	Tau fluor counter inconclusive (no result: Coupling enz, Sfp inh)
COc1ccccc1N1CCN(/N=C/C=C/c2ccccc2[N+](=O)[O-])CC1	Tau fibril ThT 14µM, Tau fluor counter inconclusive
Cc1cc2c(cc1S(=O)(=O)Nc1cc(C(F)(F)F)cc(C(F)(F)F)c1)OCC(=O)N2	none (no result: Coupling enz, Sfp inh)
CCCNC(=S)Nc1ccc2nc(-c3ccccn3)c(-c3ccccn3)nc2c1	Coupling enz -53.9, Sfp inh 17.8µM
Cc1ccc(N2C(=O)CC(N(O)C3CC(=O)N(c4ccc(C)cc4)C3=O)C2=O)cc1 (stereo not drawn)	none
COc1ccccc1-c1cn[nH]c1-c1ccc(OCc2ccccc2F)cc1O	Tau fluor counter 10µM[quencher], Tau fibril FP inconclusive
O=C1NC(=O)/C(=C\c2ccc(Br)o2)S1	Sfp inh inconclusive (no result: Tau fibril ThT, Tau fluor counter, Tau fibril FP)
COC(=O)c1ccc(CSc2ccc3nnc(-c4cccc(F)c4)n3n2)o1	Sfp inh 50µM
COc1ccc(Br)cc1/C=N/NC(=O)CNC(=O)C1COc2ccccc2O1 (stereo not drawn)	Coupling enz -41 (no result: Tau fibril ThT, Tau fluor counter, Tau fibril FP)
COc1ccc(CN2CCN(Cc3c[nH]c4ccccc34)CC2)cc1	Sfp inh 50µM (no result: Tau fibril ThT, Tau fluor counter, Tau fibril FP)
O=C(CSc1nc2ccccc2[nH]1)Nc1nc(-c2cccc(Br)c2)cs1	Tau fluor counter inconclusive, Tau fibril FP 14µM
C/C(=C/c1oc2ccc(O)cc2c1[N+](=O)[O-])N(C)C	Tau fibril ThT 4µM, Sfp inh 71µM, Tau fluor counter inconclusive
C[C@@]12C=CC(=O)C=C1CC[C@@H]1[C@@H]2[C@H](O)C[C@]2(C)[C@@H]1CC[C@]2(O)C(=O)CO	none (no result: Tau fibril ThT, Tau fluor counter, Tau fibril FP)
COC(=O)c1ccc(CSc2cc(C)c3cccc(C)c3n2)o1	Sfp inh 10µM, Tau fibril FP inconclusive
COc1cc(/C=N/Nc2nc(=O)[nH]nc2C)ccc1O	Sfp inh 56µM
O=C1S/C(=C\C=C\c2ccco2)C(=O)N1c1ccccc1	Tau fibril ThT 14µM, Sfp inh inconclusive, Tau fluor counter inconclusive, Tau fibril FP inconclusive
O=C1Cc2ccccc2C(=O)N1OCc1ccc(Cl)cc1	Coupling enz -42
Cc1ccc(OCCn2nnc3sc4c(c3c2=O)CCC(C(C)(C)C)C4)cc1 (stereo not drawn)	none (no result: Coupling enz, Sfp inh)
COc1ccc(C(=O)n2nc(-c3ccccc3)nc2N)cc1OC	Sfp inh 79µM
CC(C)=Cc1oc2ccc([N+](=O)[O-])cc2c1N1CCOCC1	none
COc1ccc2[nH]c(=O)c(CN(CC3CCCO3)C(=S)Nc3cccc(C)c3)cc2c1 (stereo not drawn)	Sfp inh 56µM
Clc1cccc(-c2nn3c(Cn4cnc5ccccc54)nnc3s2)c1	Sfp inh 20µM
CCc1ccc2[nH]c(=O)c(CN(CC3CCCO3)C(=S)NCc3ccco3)cc2c1 (stereo not drawn)	Sfp inh 3.5µM, Tau fibril FP inconclusive (no result: Tau fibril ThT)
CCN(CC)C(=O)CSc1nc(-c2cccs2)cc(-c2cccs2)c1C#N	Tau fibril ThT inconclusive, Sfp inh 7.94µM
CCC(=NCc1ccccc1)C1=C(O)C(C(=O)OC)C(C)(C)CC1=O (stereo not drawn)	Tau fibril ThT inconclusive
O=C(NCC(c1cccs1)S(=O)(=O)c1cccs1)c1c(F)cccc1F (stereo not drawn)	none (no result: Coupling enz, Sfp inh)
Cc1cc(C)c2c(=O)c3c(oc2c1)C(=O)N(Cc1ccc(F)cc1)C3c1cccc(O)c1 (stereo not drawn)	Tau fibril FP inconclusive (no result: Coupling enz, Sfp inh)
Cc1ccc(Cn2c(C)cc3c(c2=O)C(c2cccs2)C(C#N)=C(N)O3)cc1 (stereo not drawn)	none
COCCNC(=S)NN=C1CCCCCC1	Sfp inh 56µM
